Sampled rows, rich in hits. Any-hit rate of the full collection: about 6.9%.
Giardia kill: Small Molecules that selectively kill Giardia lamblia: qHTS; Giardia lamblia trophozoite viability; activity change, % at 7.66 µM, hits read low; 0.15% of 340,000 active; in the data active means activity change below about -80%; inconclusive means between about -30% and that limit;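 further: parasites exposed to compound for two days anaerobically before the ATP read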
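Media and compound were dispensed first, then trophozoites at 100 cells/well; plates sat 48 hrs at 37 deg C without oxygen before ATP luminescence reagent was added and read after 15-30 min at room temperature.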
Vif-APOBEC3F blk: qHTS for Inhibitors of Vif-A3F Interactions: qHTS. HeLa A3F-eYFP + Vif (tagged APOBEC3F with the HIV-1 protein that degrades it), YFP fluorescence increase. Potency, µM (series often up to 46.1 µM). 0.2% of 390,000 active; further: nearly all actives have a fitted effect of over 65% in size
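HeLa cells stably expressing Vif plus C-terminally eYFP-tagged A3F were seeded, incubated overnight at 37 deg C, dosed with compound, incubated overnight again at 37 deg C. Yellow fluorescence (Ex 488/Em 500-530) reported blocked Vif-mediated A3F-eYFP degradation.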
IL-1B inflam inh: qHTS for Inhibitors of Inflammasome Signaling: IL-1-beta AlphaLISA Primary Screen. THP-1 LPS/ATP IL-1B secretion, AlphaLISA, 16 h; hits give low values. activity change, % at 57.5 µM. 4.7% of 360,000 active. AID 743279, 2014; in the data active means activity change below about -50%; inconclusive means mostly about -30% to -49%
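Secreted IL-1B measured by AlphaLISA bead assay after 16 h compound exposure of THP-1 cells; compounds (final up to 57.5 uM) added 1 h before LPS (250 ng/mL) and ATP (1.25 mM) stimulation; lower signal means less secretion.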
SW480 rereplic: A quantitative high throughput screen for small molecules that induce DNA re-replication in SW480 colon adenocarcinoma cells; SW480 DNA re-replication, Hoechst DNA content imaging, 48 h; Potency, µM (top dose mostly 46.1 µM), actives largely listed as activators; AID 624297, 2012; 1.8% of 340,000 active; further: nearly all actives have a fitted effect of over 55% in size
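Hoechst fluorescence of nuclei (405 nm excitation, 500-530 nm emission) measured by plate-scanning imager after 48 hr compound exposure at 37 C; re-replication scored as increased number of nuclei with elevated intensity.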
MCF10A rerep: A quantitative high throughput screen for small molecules that induce DNA re-replication in MCF 10a normal breast cells; MCF 10A DNA re-replication, Hoechst nuclear intensity, 48 h; Potency, µM (series often up to 46.1 µM), hits mostly activators; 2.9% of 350,000 active; further: nearly all actives have a fitted effect of over 50% in size
Vif-A3G inh: qHTS for Inhibitors of Vif-A3G Interactions: qHTS | DNA dC->dU-editing enzyme APOBEC-3G (Homo sapiens), Q9HC16 | HeLa A3G-eYFP + Vif (tagged APOBEC3G with the HIV-1 protein that degrades it), YFP fluorescence, overnight | Potency, µM (highest dose often 46.1 µM), usual class: inhibitors | 0.076% of 410,000 active | AID 602310, 2012; further: nearly all actives have a fitted effect of over 60% in size
Target sequence (Q9HC16 whole entry, looked up): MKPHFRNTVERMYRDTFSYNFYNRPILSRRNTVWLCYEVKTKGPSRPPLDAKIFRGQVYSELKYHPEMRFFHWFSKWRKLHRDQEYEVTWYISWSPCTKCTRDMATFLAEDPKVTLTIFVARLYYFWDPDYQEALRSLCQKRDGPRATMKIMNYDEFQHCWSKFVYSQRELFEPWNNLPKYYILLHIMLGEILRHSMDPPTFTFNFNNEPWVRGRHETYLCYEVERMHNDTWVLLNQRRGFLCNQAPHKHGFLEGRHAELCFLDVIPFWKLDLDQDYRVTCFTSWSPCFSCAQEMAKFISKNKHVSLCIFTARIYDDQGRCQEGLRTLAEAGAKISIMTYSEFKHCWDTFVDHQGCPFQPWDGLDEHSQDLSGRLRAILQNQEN
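HeLa cells stably expressing Vif and C-terminally eYFP-tagged A3G, seeded overnight at 37 deg C, then exposed to compound by pintool overnight at 37 deg C. Rise in yellow fluorescence (Ex 488/Em 500-530, Acumen) marks blocked Vif-driven A3G degradation.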
Numbers stand for hits; i = inactive; ? = inconclusive; nt = no result shown; [ ] = dose if it differs, or a comment. Unless noted, the call rests on the fitted dose curve; in most records, active means well fitted curve in the direction sought with a large enough effect; inconclusive means small, poorly fitted or top-dose-only effect, or another doubt; inactive means no such curve, though single readings can be large; an effect the other way counts as inactive or inconclusive.

SMILES	Giardia kill	Vif-APOBEC3F blk	IL-1B inflam inh	SW480 rereplic	MCF10A rerep	Vif-A3G inh
CCCCNC(=O)c1ccc2c(c1)ncn2C1CCCCC1	i	i	i	i	i	i
CCc1nc(CN2CCCC(C(=O)c3ccc4c5c(cccc35)CC4)C2)c(C)[nH]1 (configuration not stated)	i	i	-100	?	?	i
Cc1cc(C)cc(CC(Cc2nc3ccccc3[nH]2)c2nc3ccccc3[nH]2)c1 (configuration not stated)	i	i	-69.3	i[9.22 µM]	?	i
Cc1[nH]c2ccc(C(=O)N3CCN(c4ccccc4Cl)CC3)cc2c1C	i	i	i	?	?	i
NC(Cc1ccc(C(F)(F)F)cc1)c1csc(Nc2ncccn2)n1 (configuration not stated)	nt	nt	-53	nt	nt	i
COCCNC(=O)/C(C#N)=C/c1cccc(/C=C(\C#N)C(=O)NCCOC)c1	i	i	-99	?	21µM	?
O=C(/C=C\c1ccc2c(c1)OCO2)NC1CC(=O)N(c2cccc(F)c2)C1 (configuration not stated)	nt	i	nt	nt	nt	i
C#CCn1cnc2c(cnn2-c2ccc(F)cc2)c1=O	nt	i	nt	nt	nt	i
COc1ccc(-c2noc(N3CCN(c4cccc(C)c4C)CC3)n2)cc1OC	nt	i	nt	nt	nt	i
Cc1ccc(NC(=O)c2sc3nc(N4CCOCC4)c4c(c3c2N)CC(C)(C)OC4)cc1	i	i	i	i	?	i
CCOC(=O)c1[nH]c2ccc(OCC)cc2c1NC(=O)CN1CCN(c2ccccc2)CC1	i	i	i	i	?	i
O=C(Nc1ncc(Cc2ccc(SC(F)F)cc2)s1)c1ccccc1	i	i	i	6.5µM	?	?
C/C(=N\NC1=NCCN1)c1ccc(N)c([N+](=O)[O-])c1	i	i	i	i	i	i
CC1=NN(c2ccccc2)C(=O)/C1=C\C=C1/N(C)c2ccccc2C1(C)C	i	i	-85.5	i	?	i
CC[C@H](CO)Nc1nc(Nc2cccc(Cl)c2)c2ncn(C(C)C)c2n1	i	i	-99	?	i	i
CCc1c(C)sc(NC(=O)c2cc(-c3cc(OC)ccc3OC)on2)c1C#N	i	i	i	i	2.6µM	i
O=C(O)c1ccc(N2N=C(c3ccccc3)CC2c2ccccc2)cc1 (configuration not stated)	i	i	i	?	2.31µM	i
COc1cc2c(cc1OC)C(c1ccc(-c3cc(Cl)ccc3Cl)o1)=NCC2	i	i	-93	16µM	?	i
CCn1c2ccccc2c2cc(NC(=O)c3cc(OC)c(OC)c(OC)c3)ccc21	i	i	i	0.82µM	?	i
CCN(CC)C(=O)CN(C#N)c1nc(Cl)nc(N(C)C)n1	i	i	-63	i	?	i
CCn1c(=O)cc(SCC(=O)N2CCC(C)CC2)c2ccccc21	i	i	-61.9	i	i	i
O=C(/C=C/c1ccccc1)CC(=O)c1ccccc1O	i	i	i	?	13µM	?
CC(C)(C)S(=O)N1Cc2cc(C(=O)NCc3ccc(Oc4ccccc4)cc3)nc(-c3cccc(-c4cc5ccccc5o4)c3)c2[C@H]1CCO (some centres not stated)	nt	nt	-51.9	nt	nt	i
O=C(Nc1ccccc1C(=O)OCc1cc(=O)n2c3c(sc2n1)CCCC3)c1ccc(F)cc1	nt	i	nt	nt	nt	i
COc1ccc(CC(=O)Nc2cccc(-c3nnc(-c4ccc(C)cc4)o3)c2)cc1OC	i	i	-99	i	?	i
SMILES	Giardia kill	Vif-APOBEC3F blk	IL-1B inflam inh	SW480 rereplic	MCF10A rerep	Vif-A3G inh
O=C1C(Oc2ccccc2)C(c2cccs2)N1Cc1ccc2c(c1)OCO2 (configuration not stated)	i	i	i	i	?	i
COc1ccc(/C=N/NC(=O)c2nc(-c3ccccc3)n(-c3ccccc3)n2)c(O)c1	i	i	i	?	7.3µM	i
Cc1ccc(OCC(=O)N/N=C\c2c(C)n(C)c3ccccc23)c([N+](=O)[O-])c1	i	i	?	14.6µM	?	i
COc1cccc(NC(=S)N2CCCC2c2ccc(OC)c(OC)c2)c1 (configuration not stated)	i	i	i	i	i	i
Cc1ccc(S(=O)(=O)NNC(=O)C(=O)NNS(=O)(=O)c2ccc(C)cc2)cc1	i	i	i	i	i	i
C[C@H]1C[C@H]2[C@@H]3CCC4=CC(=O)C=C[C@]4(C)[C@@]3(Cl)[C@@H](O)C[C@]2(C)[C@@]1(O)C(=O)CO	i	i	-59	i	i	i
COc1ccc(CNCc2ccc(F)cc2)c(OC)c1	i	i	i	i	i	i
COc1ccc(CN2C(=O)N(c3ccccc3)C(=O)C2c2ccccc2)cc1COc1ccc(NC(C)=O)cc1 (configuration not stated)	i	nt	nt	nt	nt	nt
c1cncc(CNc2nc(-c3cccnc3)nc3ccccc23)c1	i	i	i	i	i	i
CS(=O)(=O)c1nc(S(=O)(=O)c2ccc(Cl)cc2)c(N2CCC(C(N)=O)CC2)s1	i	i	-79	i	i	i
COc1cccc(Cn2c(-c3nonc3N)nc3ccccc32)c1	?	i	i	4.6µM	2.6µM	?
O=C(Nc1ccncc1)Nc1cccc(Cl)c1Cl	i	i	i	i	i	i
COc1ccc(Cc2nc(N)nc(N)n2)cc1	i	i	i	i[9.22 µM]	i	i
CCCC(=O)Nc1cc(Cl)ccc1N1CCN(C(=O)CC)CC1	i	i	i	i	18.4µM	i
C/C(=N\NC(=O)c1cc(C2CC2)nc2ccccc12)c1ccc(C)s1	i	i	i	?	?	i
CN1CCN(c2cc(-c3cc(O)c4ncccc4c3)ccn2)CC1	i	i	nt	?	i	i
O=C(Nc1ccc2oc(Cc3ccc(Cl)cc3)nc2c1)c1cccnc1	i	i	-67	16µM	?	?
CCOC(=O)c1c(C)[nH]c(C)c1S(=O)(=O)N1CCC(C(=O)NCc2ccc(N(C)C)cc2)CC1	nt	i	nt	nt	nt	i
COC(=O)c1c(Sc2ccccc2)c2ccccc2n1C	i	i	i	i	i	i
O=C(CCl)Nc1cc(-c2ccccc2)nn1-c1ccccc1	i	i	-105.2	?	?	?
CC(C)CCN(CCC(C)C)CC(O)Cn1c2ccccc2c(=O)c2ccccc21 (configuration not stated)	i	i	i	?	3.26µM	i
O=[N+]([O-])c1ccc(C=C2c3ccccc3-c3ccccc32)cc1	nt	nt	nt	nt	nt	i
Nc1c(Cl)cc(/C=C2\C=Cc3ccccc32)cc1Cl	nt	nt	nt	nt	nt	i
CCc1ccc(N2C(=O)Cc3c2nc(N)c(C#N)c3N)cc1	i	i	i	i	i	i
O=C(NCC(=O)N1CCCCC1)c1sc2ccccc2c1Cl	i	i	?	i	i	i

From PubChem
